{
  "source": "ChEMBL document CHEMBL4513216",
  "about": "“Probing the Open Global Health Chemical Diversity Library for Multistage-Active Starting Points for Next-Generation Antimalarials” (ACS Infect Dis, 2020)",
  "note": "Among all 65,000 compounds or so, about 2,100 (3.2%) showed an effect of 50% or more. The median lay at about -52%. This excerpt belongs to a sample that is enriched for strong results.",
  "data": [
    {"test_system": "Plasmodium falciparum", "experiment": "Screen against P. falciparum Asexual Blood Stage (ABS), at 5uM", "type": "functional, Dd2", "conditions": "tested at 5 uM", "units": {"INHIBITION": "%"}, "values": [
      {"smiles": "CCN(Cc1ccccn1)Cc1cc(Cl)ccc1OC", "INHIBITION": -28.3},
      {"smiles": "COc1cccc(CN(C)C(=O)c2ccc(NC(C)=O)s2)c1OC", "INHIBITION": -83.5},
      {"smiles": "Cn1cc(Cl)cc1C(=O)N1CCN(Cc2cccs2)CC1", "INHIBITION": 7.04},
      {"smiles": "O=C1CNc2ncnc(N3CCN(Cc4cccc(F)c4)CC3)c2N1", "INHIBITION": -56.6},
      {"smiles": "CCCNCc1cc2c(C)cc(C)cc2n2c(=O)n(C)nc12", "INHIBITION": -36.8},
      {"smiles": "CC(C)(C)c1nc(CN2CCCN(Cc3cccs3)CC2)no1", "INHIBITION": 30.6},
      {"smiles": "Cc1ccsc1-c1cccc(-c2ccn(CC3CCNC3)n2)c1", "note": "(centres undefined)", "INHIBITION": 61.7},
      {"smiles": "N#Cc1ccc(N2CCCC3(CCN(c4cncnc4)C3=O)C2)nc1", "note": "(centres undefined)", "INHIBITION": -38.5},
      {"smiles": "Cn1cnc2c1C(COCc1ccccc1)N(Cc1cccnc1)CC2", "note": "(centres undefined)", "INHIBITION": 36.7},
      {"smiles": "O=C1COC2(CCN(c3ncccn3)CC2)CN1", "INHIBITION": -86},
      {"smiles": "Cc1cc(CC(C)Nc2ncc(C)c(N(C)C)n2)[nH]n1", "note": "(centres undefined)", "INHIBITION": -13.9},
      {"smiles": "CCc1nnc2n1CCN(Cc1cccc3c1OCCO3)C2", "INHIBITION": 43.7},
      {"smiles": "NC(=O)C1CCN(c2nc3nccc(-c4ccncc4)c3c(=O)[nH]2)CC1", "INHIBITION": -23},
      {"smiles": "CCOC(=O)c1ccc(S(=O)(=O)NCc2cccnc2N(C)C)cc1", "INHIBITION": 54.1},
      {"smiles": "CS(=O)(=O)NCCCN1CCCC1Cc1ccccc1", "note": "(centres undefined)", "INHIBITION": -29},
      {"smiles": "CN1CCCCc2c1nc1c(c2N)CCC1", "INHIBITION": 65.8},
      {"smiles": "O=C(NC1CC1)N1CCc2ccc(=O)n(CCN3CCCC3)c2CC1", "INHIBITION": -113},
      {"smiles": "CN(C)c1ccnc(N2CCC(NCCOc3ccccc3)CC2)n1", "INHIBITION": 61.5},
      {"smiles": "CC(C)Cc1cc(-c2cc(-c3ccc[nH]3)nc(N)c2C#N)n[nH]1", "INHIBITION": 61.3},
      {"smiles": "Oc1ccc(CCC2CCCCN2Cc2noc(C3CC3)n2)cc1", "note": "(centres undefined)", "INHIBITION": -61.9},
      {"smiles": "CCc1csc(CNc2cc(C)nc(-c3cccnc3)n2)n1", "INHIBITION": 4.15},
      {"smiles": "O=C(Nc1cccc(C2SCCS2)c1)C1CCCN1c1nccs1", "note": "(centres undefined)", "INHIBITION": 36.7},
      {"smiles": "CN1CC2(CCN(CC3CC3)CC2)COc2ccccc2S1(=O)=O", "INHIBITION": 52.5},
      {"smiles": "Cc1cnn(CCNCc2ccc(OCc3ccccn3)cc2)c1", "INHIBITION": -12.3},
      {"smiles": "Cc1cccc(N2CC3(CCN(Cc4nccn4C)C3)CC2=O)c1", "note": "(centres undefined)", "INHIBITION": -54.9},
      {"smiles": "Cc1nnc(NCC2(c3ccccc3)CCC2)c(C#N)c1C", "INHIBITION": -32.2},
      {"smiles": "Cc1ccc(CN2CCCC3(COCCN(Cc4c[nH]nn4)C3)C2)s1", "note": "(centres undefined)", "INHIBITION": 37.3},
      {"smiles": "CCCn1nnc2c(sc3nc(N4CCOCC4)c4c(c32)CCC4)c1=O", "INHIBITION": -102},
      {"smiles": "Cc1ccnn1CC(=O)N(C)Cc1cnn(-c2ccccc2)c1", "INHIBITION": -96.8},
      {"smiles": "Cc1cc(C(=O)NCc2ccnc(N3CCN(C)CC3)c2)c(C)s1", "INHIBITION": 32.2},
      {"smiles": "COc1ccc(CN2C[C@@H]3OCCN(CC4CCCO4)[C@@H]3C2)cc1", "note": "(some centres undefined)", "INHIBITION": -115},
      {"smiles": "O=C(NCCO)C1(Cc2ccccc2-c2cccnc2)CCOCC1", "INHIBITION": -31.7},
      {"smiles": "CN(Cc1ccccn1)C1CCCN(Cc2noc(C3CC3)n2)C1", "note": "(centres undefined)", "INHIBITION": -128},
      {"smiles": "CC(C)c1cc(C(=O)NCCc2nc3c(s2)CCC3)n(C)n1", "INHIBITION": -63.4},
      {"smiles": "COc1cc(CN2CCCC2c2cccc(F)c2)cc(OC)c1OC", "note": "(centres undefined)", "INHIBITION": 28.2},
      {"smiles": "Cc1cc(S(=O)(=O)N2CCC(N3CCC(O)C3)CC2)c(Cl)cc1Cl", "note": "(centres undefined)", "INHIBITION": 69.3},
      {"smiles": "CCN(Cc1cc(Cl)ccc1OC)Cc1nccn1C", "INHIBITION": 67.2},
      {"smiles": "COc1ccc(C(C)NCc2c[nH]nc2C)cc1OC", "note": "(centres undefined)", "INHIBITION": -59.7},
      {"smiles": "CN(C(=O)Nc1ccncc1)C1CCN(c2ccccc2)C1=O", "note": "(centres undefined)", "INHIBITION": 51},
      {"smiles": "Cc1nc(C2CN(Cc3scnc3C)CCO2)cc(N(C)C)n1", "note": "(centres undefined)", "INHIBITION": -79.5},
      {"smiles": "COCC(=O)N1CCN(Cc2cccnc2)c2ncccc2C1", "INHIBITION": -53.1},
      {"smiles": "CS(=O)(=O)CCC(=O)Nc1nccn1Cc1ccccc1Cl", "INHIBITION": -70.9},
      {"smiles": "N#Cc1cc(C#N)c(SCCC(=O)Nc2ccc(F)cc2)nc1N", "INHIBITION": 13.7},
      {"smiles": "OCCC1CN(c2nc(-c3cccnc3)nc3c2CCNCC3)CCO1", "note": "(centres undefined)", "INHIBITION": -121},
      {"smiles": "CC(C)CN1CCn2c(nc3cc(C(=O)NC(C)C)ccc32)C1", "INHIBITION": -53.7},
      {"smiles": "CCC(C)C(=O)Nc1ccc(CCN2CCOCC2)cc1", "note": "(centres undefined)", "INHIBITION": -81},
      {"smiles": "Clc1cccnc1N1CCC(C2CCN(Cc3cccnc3)CC2)C1", "note": "(centres undefined)", "INHIBITION": -49.5},
      {"smiles": "CNC(=O)c1ccc(CNc2ccncc2Cl)cc1", "INHIBITION": -24.6},
      {"smiles": "COc1cc(F)c(NC(=O)N(C)Cc2cc(C)on2)cc1F", "INHIBITION": -69.1},
      {"smiles": "Fc1cccc(N2CCCC3(CN(Cc4ccncc4)CCO3)C2)c1", "note": "(centres undefined)", "INHIBITION": 38.4},
      {"smiles": "COCCN1CCc2cc(C(=O)NC(C)C)c(NCC3CC3)nc2CC1", "INHIBITION": 33.6},
      {"smiles": "CNC(=O)NC(=O)CN1CCC(c2cccc(F)c2)C1", "note": "(centres undefined)", "INHIBITION": -92.5},
      {"smiles": "CCOCC(=O)NCCn1ccc(-c2ccccn2)n1", "INHIBITION": -74.8},
      {"smiles": "O=C(Nc1nccs1)NC1CCN(Cc2ccccc2)CC1", "INHIBITION": 28.3},
      {"smiles": "O=C(c1cccnc1)N1CCC2(CCN(C(=O)N3CCCC3)CC2)C1", "INHIBITION": -71.7},
      {"smiles": "CN1CCCc2c1nc1c(c2N)CCC1", "INHIBITION": -49.7},
      {"smiles": "Cc1nc(C2(O)CCCNCC2)sc1CCOc1ccc(Cl)cc1", "note": "(centres undefined)", "INHIBITION": 61},
      {"smiles": "CN(Cc1cccnc1N)Cc1cccc2ncccc12", "INHIBITION": 15.1},
      {"smiles": "CC(C)c1cc(NC(=O)c2ccc([S+]([O-])C(C)C)cc2)[nH]n1", "note": "(centres undefined)", "INHIBITION": -172},
      {"smiles": "COc1cc(CNCCn2cc(C)cn2)cc2c1OCCO2", "INHIBITION": 58.2},
      {"smiles": "Cc1nc(N2CCOCC2)nc2c1CCN(Cc1ccsc1)CC2", "INHIBITION": -79.9},
      {"smiles": "Cc1cc(C)nc(N2CCCC(c3cccc(-n4ccnc4)n3)C2)n1", "note": "(centres undefined)", "INHIBITION": 66.3},
      {"smiles": "Cn1c(=O)cc(C(=O)NC(Cc2ccsc2)c2cccnc2)[nH]c1=O", "note": "(centres undefined)", "INHIBITION": -41.8},
      {"smiles": "O=C(CCc1nc(-c2ccsc2)no1)NCC1CCN(C2CC2)C1", "note": "(centres undefined)", "INHIBITION": 2.06},
      {"smiles": "Cc1ccc(C(C)NC(=O)N2CCCN(CC(F)F)CC2)s1", "note": "(centres undefined)", "INHIBITION": -73.5},
      {"smiles": "c1ccc(-c2nc(CN3CCCC3Cn3cncn3)co2)cc1", "note": "(centres undefined)", "INHIBITION": -69.1},
      {"smiles": "CN(Cc1noc(C2CC2)n1)C1CCN(Cc2nnc(C3CC3)o2)C1", "note": "(centres undefined)", "INHIBITION": -122},
      {"smiles": "COc1ccccc1C1(CNCc2cccc(C#N)c2)CCOCC1", "INHIBITION": 66.9},
      {"smiles": "Cc1cccc2nc(CNCc3cccc4c3OCCCO4)cn12", "INHIBITION": 47.8}
    ]}
  ]
}
